Experiments:
[1] = target: 26S proteasome regulatory subunit 4 homolog (UniProt P40327); assay: cross-link between two proteins; cross-linking mass spectrometry
[2] = target: 26S proteasome regulatory subunit 7 homolog (UniProt P33299); assay: as above
[3] = target: 26S proteasome regulatory subunit RPN1 (UniProt P38764); assay: as above
[4] = target: 26S proteasome regulatory subunit RPN6 (UniProt Q12377); assay: as above
[5] = target: 26S proteasome regulatory subunit RPN8 (UniProt Q08723); assay: as above
[6] = target: Probable 26S proteasome regulatory subunit p28 (UniProt P50086); assay: as above
[7] = target: Ubiquitin C-terminal hydrolase RPN11 (UniProt P43588); assay: as above
[8] = target: 26S proteasome regulatory subunit 6B homolog (UniProt P33298); assay: as above
[9] = target: 26S proteasome regulatory subunit 8 homolog (UniProt Q01939); assay: as above
[10] = target: 26S proteasome regulatory subunit RPN7 (UniProt Q06103); assay: as above
[11] = target: Proteasome subunit alpha type-4 (UniProt P40303); assay: as above
[12] = target: 26S proteasome regulatory subunit RPN5 (UniProt Q12250); assay: as above
[13] = target: 26S proteasome regulatory subunit RPN9 (UniProt Q04062); assay: as above
[14] = target: 26S proteasome subunit RPT4 (UniProt P53549); assay: as above
[15] = target: Proteasome subunit beta type-1 (UniProt P38624); assay: as above
[16] = target: Proteasome subunit beta type-7 (UniProt P30657); assay: as above
[17] = target: Ubiquitin carboxyl-terminal hydrolase 6 (UniProt P43593); assay: as above
[18] = target: Proteasome subunit beta type-5 (UniProt P30656); assay: as above
[19] = target: 26S proteasome subunit RPT4 (UniProt P53549); assay: cross-link between two proteins; affinity purification or IP with mass spectrometry; cross-linking mass spectrometry
[20] = target: Proteasome subunit alpha type-6 (UniProt P40302); assay: cross-link between two proteins; cross-linking mass spectrometry
[21] = target: Proteasome subunit alpha type-1 (UniProt P21243); assay: as above

Measured: listed as a hit

26S proteasome regulatory subunit 6B homolog, P33298
yes: [1] | [2] | [3] | [4] | [5] | [6] | [7]

26S proteasome regulatory subunit RPN10, P38886
yes: [7]

Proteasome subunit alpha type-5, P32379
yes: [2]

26S proteasome regulatory subunit RPN2, P32565
yes: [8] | [2] | [3] | [4] | [5] | [7]

Proteasome subunit alpha type-3, P23638
yes: [1] | [9] | [4] | [10] | [11]

26S proteasome subunit RPT4, P53549
yes: [9] | [12] | [5] | [13]

Proteasome subunit alpha type-1, P21243
yes: [8] | [12] | [14] | [15] | [16]

26S proteasome regulatory subunit 8 homolog, Q01939
yes: [4] | [10] | [5]

26S proteasome regulatory subunit 6A, P33297
yes: [8] | [9] | [12] | [5]

26S proteasome regulatory subunit RPN1, P38764
yes: [1] | [9] | [10] | [5] | [14] | [7] | [17]

26S proteasome regulatory subunit RPN12, P32496
yes: [13]

Proteasome subunit alpha type-4, P40303
yes: [1] | [9]

26S proteasome regulatory subunit 7 homolog, P33299
yes: [9] | [3] | [10] | [5] | [14] | [11] | [17]

Probable 26S proteasome regulatory subunit p28, P50086
yes: [9] | [4]

Proteasome subunit beta type-4, P22141
yes: [18]

Heat shock protein SSA1, P10591
yes: [19]

Proteasome subunit beta type-6, P23724
yes: [20] | [18] | [16]

Probable proteasome subunit alpha type-7, P21242
yes: [12] | [14] | [21]

Proteasome subunit alpha type-2, P23639
yes: [8] | [9] | [4]

Ubiquitin C-terminal hydrolase RPN11, P43588
yes: [13]

26S proteasome regulatory subunit 4 homolog, P40327
yes: [14] | [17]

Source: PMC6753376
